Data on four compounds can be found in PubChem BioAssay.

Assay [1] concerns Wnt5a (protein binding on small-molecule microarray). Description: small molecules binding Wnt5a protein – biophysical, small-molecule microarray, 635/667 nm fluorescence, primary screen (AID 1142).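 Note: fluorescence read at 667 nm with signal to noise per printed feature.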 The settings on record: 635 nm fluorescence, higher = more signal.
Assay [2] can be described thus: ATP-based viability of Huh7 replicon cells – cell-based, CellTiter-Glo luminescence, basal, 48 h, cytotoxicity control for HCV replication inhibitor project, primary screen (AID 1143).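 Note: Huh7 hepatoma cells carrying a hepatitis C replication reporter with no stimulus; test concentration not given here.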 To be noted: higher = more signal, called active from +8 up or from −8 down.
A short description of assay [3]: Pseudomonas biofilm growth suppression – PAO1 strain, BacTiter-Glo luminescence, LB-PBS, primary screen (AID 1144). The settings on record: P. aeruginosa PAO1 biofilm, 12 h, higher = more signal.
The nature of assay [4]: basal CRE-LacZ reporter activity in PC12 – cell-based, unstimulated, primary screen (AID 1145). To be noted: no forskolin, luminescence, 4.5 h, higher = more signal, called active from +8 up or from −8 down.
A short description of assay [5]: forskolin-driven CRE-LacZ activity in PC12 – cell-based, CRE-LacZ reporter, forskolin-stimulated, primary screen (AID 1146).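 Note: PC12 cells with 6xCRE LacZ reporter stimulated by forskolin 10 µM; beta-galactosidase reporter signal reflecting CREB driven transcription.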 The settings on record: luminescence, 4.5 h, higher = more signal, called active from +8 up or from −8 down.
For assay [6], the target named is Streptavidin (Streptomyces avidinii) (UniProt P22629). Description: compounds binding control protein streptavidin – biophysical, small-molecule microarray, 635/667 nm fluorescence, artefact control for SMM compound annotation, primary screen (AID 1147).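 Note: signal reflects streptavidin binding to arrayed compounds as a control protein.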 The settings on record: higher = more signal.
Streptavidin (Streptomyces avidinii), sequence (P22629 whole entry, looked up): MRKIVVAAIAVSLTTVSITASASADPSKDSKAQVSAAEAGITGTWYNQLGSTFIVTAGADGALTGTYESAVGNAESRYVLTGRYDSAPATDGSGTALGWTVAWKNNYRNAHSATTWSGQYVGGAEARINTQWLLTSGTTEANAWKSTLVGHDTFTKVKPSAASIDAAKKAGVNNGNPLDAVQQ
Assay [7] can be described thus: probe aInhba binding on compound microarray – biochemical, small-molecule microarray, 635/667 nm fluorescence, primary screen (AID 1148).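 Note: score merges 667nm spot fluorescence with signal-to-noise for antibody binding to printed compounds.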 To be noted: higher = more signal.
For assay [8], the target named is Torsin-1A (Homo sapiens) (UniProt O14656). Briefly: TOR1A wild-type binding on microarray – cell lysate, small-molecule microarray, lysate, 635/667 nm, primary screen (AID 1149). The settings on record: COS7 hTOR1A-WT lysate, 635 nm fluorescence, higher = more signal.
Torsin-1A (Homo sapiens), sequence (O14656 whole entry, looked up): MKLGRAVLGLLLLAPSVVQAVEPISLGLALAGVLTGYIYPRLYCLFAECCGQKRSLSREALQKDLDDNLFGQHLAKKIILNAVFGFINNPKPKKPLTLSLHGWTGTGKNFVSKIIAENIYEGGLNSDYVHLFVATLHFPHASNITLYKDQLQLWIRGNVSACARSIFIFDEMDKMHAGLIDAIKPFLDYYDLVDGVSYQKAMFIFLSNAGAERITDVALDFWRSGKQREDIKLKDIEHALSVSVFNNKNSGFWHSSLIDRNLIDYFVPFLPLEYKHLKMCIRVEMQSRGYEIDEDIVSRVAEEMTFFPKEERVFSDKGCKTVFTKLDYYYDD
The target is the same in assay [9]. Description: torsin A mutant lysate binding on microarrays – cell lysate, small-molecule microarray, COS7 lysate, 635/667 nm fluorescence, primary screen (AID 1150).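 Note: score pools 667 nm emission and signal to noise measuring lysate protein binding.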 To be noted: COS7 hTOR1A mutant lysate, 635 nm fluorescence, higher = more signal.
Assay [10] deals with Sonic hedgehog protein (Shh). Briefly: Sonic hedgehog microarray binding compounds – biochemical, small-molecule microarray, 635/667 nm fluorescence, primary screen (AID 1151).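 Note: Shh protein binding to compounds spotted on small-molecule microarray slides; score combines spot fluorescence intensity with signal-to-noise across triplicate slides.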 The settings on record: 635 nm fluorescence, higher = more signal.
A short description of assay [11]: optical density shifts of acrAB sulA E. coli – strain DRC41, OD650, 48 h, E. coli filamentation inducer project, primary screen (AID 1152).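 Note: E. coli MC1000 strain DRC41 lacking acrAB efflux pump and sulA.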 To be noted: higher = more signal, called active from +8 up or from −8 down.
The nature of assay [12]: probe aLefty1 binding on compound microarray – biochemical, small-molecule microarray, 635/667 nm fluorescence, primary screen (AID 1153).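 Note: score merges spot fluorescence with signal-to-noise ratio from the scanned slide images.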 The settings on record: higher = more signal.
Assay [13] in a line: plasmodial surface anion channel blockers, osmotic lysis – cell-based, P. falciparum Indochina, OD700, 1 h, primary screen (AID 1154). The settings on record: P. falciparum Indochina infected RBC osmotic lysis, higher = more signal, called active from +8 up or from −8 down.
A short description of assay [14]: plasmodial surface anion channel blockers, osmotic lysis – cell-based, P. falciparum Indochina, OD700, 2 h, primary screen (AID 1155).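 Note: lysis reports solute entry through the parasite surface anion channel PSAC.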 To be noted: P. falciparum Indochina infected erythrocytes, higher = more signal, called active from +8 up or from −8 down.
The nature of assay [15]: changes in parasitized red cell lysis, either direction – P. falciparum Indochina, OD700, 3 h, PSAC antagonist project, primary screen (AID 1156). The settings on record: P. falciparum-infected erythrocytes, osmotic lysis, higher = more signal, called active from +8 up or from −8 down.
Assay [16] is described as follows: plasmodial surface anion channel blockers, osmotic lysis – cell-based, P. falciparum Indochina, OD700, 18 h, primary screen (AID 1157). The settings on record: P. falciparum Indochina infected erythrocytes, osmotic lysis OD700, 18 h; higher = more signal, called active from +8 up or from −8 down.
Assay [17] in a line: S6 kinase pathway phospho-S6 level changes – cell-based, A549, cytoblot, luminescence, serum-stimulated, primary screen (AID 1158).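 Note: serum-stimulated A549 lung adenocarcinoma cells; signal is phosphorylated S6 detected by cytoblot immunostaining with HRP secondary.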 To be noted: 5 h, higher = more signal.
The target in assay [18] is NADPH oxidase 2 (Homo sapiens) (UniProt P04839). Description: compounds shifting NOX2 Amplex Red fluorescence – cell-based, HEK293-NOX2, PMA-stimulated, NOX inhibitor project, primary screen (AID 1159). Note: test concentration not given here. To be noted: 45 min, higher = more signal, called active from +8 up or from −8 down.
NADPH oxidase 2 (Homo sapiens), sequence (P04839 whole entry, looked up): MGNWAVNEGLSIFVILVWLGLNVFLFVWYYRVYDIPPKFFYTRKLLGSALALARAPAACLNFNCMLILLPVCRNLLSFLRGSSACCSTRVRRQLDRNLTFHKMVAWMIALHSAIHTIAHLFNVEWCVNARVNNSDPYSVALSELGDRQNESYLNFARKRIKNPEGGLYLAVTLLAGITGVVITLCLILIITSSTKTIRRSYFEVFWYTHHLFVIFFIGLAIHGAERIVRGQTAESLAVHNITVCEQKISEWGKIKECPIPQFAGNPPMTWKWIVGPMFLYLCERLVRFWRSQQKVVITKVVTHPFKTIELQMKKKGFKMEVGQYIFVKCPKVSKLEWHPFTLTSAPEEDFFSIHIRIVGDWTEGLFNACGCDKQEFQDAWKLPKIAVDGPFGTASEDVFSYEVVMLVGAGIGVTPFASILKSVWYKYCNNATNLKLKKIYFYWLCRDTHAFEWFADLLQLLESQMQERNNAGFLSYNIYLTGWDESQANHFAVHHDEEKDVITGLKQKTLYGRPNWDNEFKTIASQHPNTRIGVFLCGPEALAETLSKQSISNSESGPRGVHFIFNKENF
The target in assay [19] is NADPH oxidase 4 (Homo sapiens) (UniProt Q9NPH5). Briefly: compounds shifting NOX4 Amplex Red fluorescence – cell-based, HEK293-NOX4, tetracycline-induced, NOX inhibitor project, primary screen (AID 1160). To be noted: HEK293-NOX4, Amplex Red H2O2 fluorescence, 45 min; higher = more signal, called active from +8 up or from −8 down.
NADPH oxidase 4 (Homo sapiens), sequence (Q9NPH5 whole entry, looked up): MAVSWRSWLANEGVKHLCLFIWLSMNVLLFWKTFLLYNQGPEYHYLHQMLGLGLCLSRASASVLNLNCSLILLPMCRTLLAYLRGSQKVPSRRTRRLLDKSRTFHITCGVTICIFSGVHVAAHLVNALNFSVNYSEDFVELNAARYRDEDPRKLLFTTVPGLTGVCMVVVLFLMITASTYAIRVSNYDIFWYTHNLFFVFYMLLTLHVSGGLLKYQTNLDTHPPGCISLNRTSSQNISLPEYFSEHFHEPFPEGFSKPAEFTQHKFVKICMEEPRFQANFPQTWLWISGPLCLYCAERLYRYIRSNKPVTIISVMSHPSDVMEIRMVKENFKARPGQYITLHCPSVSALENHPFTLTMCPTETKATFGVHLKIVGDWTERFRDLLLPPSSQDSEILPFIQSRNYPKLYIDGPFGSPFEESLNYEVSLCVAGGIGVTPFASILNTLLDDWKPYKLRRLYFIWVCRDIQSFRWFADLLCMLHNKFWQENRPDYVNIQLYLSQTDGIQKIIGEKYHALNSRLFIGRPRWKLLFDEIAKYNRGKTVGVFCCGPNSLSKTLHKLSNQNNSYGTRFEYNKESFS
Assay [20] has as its target NADPH oxidase 5 (Homo sapiens) (UniProt Q96PH1). Description: compounds shifting NOX5 Amplex Red fluorescence – cell-based, HEK293-NOX5, NOX inhibitor project, primary screen (AID 1161). To be noted: HEK293-NOX5, ionomycin, 45 min, higher = more signal.

Activity calls are given as the source filed them. Unless noted, the rule behind the calls is not given here.

NADPH oxidase 5 (Homo sapiens), sequence (Q96PH1 whole entry, looked up): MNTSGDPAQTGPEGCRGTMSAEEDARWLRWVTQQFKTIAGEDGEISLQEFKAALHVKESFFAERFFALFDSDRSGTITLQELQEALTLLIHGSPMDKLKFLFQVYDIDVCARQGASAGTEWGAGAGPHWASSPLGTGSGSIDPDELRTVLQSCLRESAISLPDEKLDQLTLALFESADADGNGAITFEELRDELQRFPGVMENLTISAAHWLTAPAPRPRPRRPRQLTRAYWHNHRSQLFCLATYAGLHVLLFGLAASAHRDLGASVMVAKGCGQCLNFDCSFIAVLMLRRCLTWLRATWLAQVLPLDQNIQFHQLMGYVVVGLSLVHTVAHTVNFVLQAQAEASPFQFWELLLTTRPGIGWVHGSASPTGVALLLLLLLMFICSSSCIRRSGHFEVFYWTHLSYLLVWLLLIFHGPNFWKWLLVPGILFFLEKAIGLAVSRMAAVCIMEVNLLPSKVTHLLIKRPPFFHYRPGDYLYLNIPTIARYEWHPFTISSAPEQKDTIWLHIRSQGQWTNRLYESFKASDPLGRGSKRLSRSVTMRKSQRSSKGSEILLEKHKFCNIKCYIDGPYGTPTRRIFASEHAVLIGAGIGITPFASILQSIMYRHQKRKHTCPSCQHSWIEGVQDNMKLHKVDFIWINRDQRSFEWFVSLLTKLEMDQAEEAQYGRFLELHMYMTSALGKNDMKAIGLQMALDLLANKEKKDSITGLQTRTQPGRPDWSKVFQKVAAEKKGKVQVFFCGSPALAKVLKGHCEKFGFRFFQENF

`COC(=O)[C@@]1(Cc2ccccc2N=[N+]=[N-])N=C(c2ccc(OCCCO)cc2)O[C@H]1c1ccccc1`: the composite z-score in [1] is 0.748; in assay [6] it was 0.248; in assay [7] it was -0.0403; in the assay with Torsin-1A (Homo sapiens) [8], -0.89; with Torsin-1A (Homo sapiens) [9] it was 0.305; in assay [10], 0.175. Also, in assay [12], the composite z-score is 0.406. The z-score in assay [2] is -5.42 (inactive); in assay [3] it was 0.313 (inactive); in assay [4], 1.29 (inactive); in assay [5], -0.688 (inactive); in [11] it was -0.734 (inactive); in assay [13], 22.9 (active). In addition, the z-score in assay [14] is 8.4 (active); in [15] it was 0.0321 (inactive); in assay [16], 2.28 (inactive); in assay [17], 0.0781; in [18], -2.34 (inactive); in [19], 0.355 (inactive). In addition, the z-score in assay [20] was -1.76.
With `CCCCC=C[C@@H](NC(=O)CCc1ccccc1)c1ccccc1`, the composite z-score in [1] turned out to be 0.317; in assay [6] it was 1.64; in [7] it was 0.128; in the assay with Torsin-1A (Homo sapiens) [8], 0.677; with Torsin-1A (Homo sapiens) [9] it was 0.701; in assay [10] it was 0.0847. For the same compound, the composite z-score in assay [12] is 0.396. Moreover, the z-score in assay [2] is -1.98 (inactive); in assay [3] it was 0.175 (inactive); in assay [4] it was -0.951 (inactive); in assay [5] it was -0.0104 (inactive); in [11], -2.27 (inactive); in [13], 1.36 (inactive). Further, the z-score in assay [14] is 0.592 (inactive); in assay [15] it was -0.985 (inactive); in assay [16], 1.28 (inactive); in assay [17], -0.0113; in [18], -0.753 (inactive); in assay [19] it was -0.487 (inactive). In [20], the z-score worked out at 0.736.
Regarding `COC(=O)[C@@]1(Cc2ccc(OC)cc2)[C@H]2c3cc(C(=O)N4CCCC4)n(CCc4ccc(O)c(OC)c4)c3C[C@H]2CN1C(=O)c1ccccc1`, the composite z-score is 0.0928 in [1]; 0.199 in assay [6]; 0.12 in [7]; 0.168 with Torsin-1A (Homo sapiens) [8]; 0.774 with Torsin-1A (Homo sapiens) [9]; -0.909 in assay [10]. The compound also displayed a composite z-score in assay [12] of 0.128. For the same compound, the z-score was -0.666 (inactive) in assay [2]; -0.414 (inactive) in [3]; 2.5 (inactive) in assay [4]; 1.04 (inactive) in assay [5]; -1.82 (inactive) in assay [11]; 2.81 (inactive) in [13]. The z-score in [14] was 0.626 (inactive); in [15] it was 0.394 (inactive); in assay [16] it was 0.594 (inactive); in [17], 0.389; in assay [18], -0.124 (inactive); in assay [19] it was -1.39 (inactive). The z-score in [20] was -2.06.
With `O=C1O[C@H](c2ccccc2)[C@H](c2ccccc2)N2[C@H]1[C@@H](C(=O)N1CCN(c3ncccn3)CC1)[C@]1(C(=O)Nc3ccc(C#CCCO)cc31)[C@H]2c1ccc(OCCO)cc1`, the composite z-score came out at 1.02 in assay [1]; 1.19 in assay [6]; 0.221 in [7]; 0.949 in the assay with Torsin-1A (Homo sapiens) [8]; 0.938 with Torsin-1A (Homo sapiens) [9]; 1.39 in assay [10]. For the same compound, the composite z-score in [12] was 0.473. For the same compound, the z-score is 0.505 (inactive) in assay [2]; -0.339 (inactive) in assay [3]; -0.471 (inactive) in [4]; 0.344 (inactive) in [5]; -0.0115 (inactive) in [11]; 4.32 (inactive) in [13]. For the same compound, the z-score is 1.18 (inactive) in assay [14]; 0.588 (inactive) in assay [15]; 0.585 (inactive) in assay [16]; 0.034 in [17]; 1.11 (inactive) in [18]; 0.57 (inactive) in [19]. In addition, in assay [20], the z-score came out at 0.951.
